Source: PubChem BioAssay AID485344 (National Center for Advancing Translational Sciences (NCATS), 2010)
Hit rate of the full screen: of about 340,000 compounds, about 6,900 (2%) were called active. The sample holds actives, similar compounds and a random draw of the others, so the mix is not that of the screen. A number with no mark means an inactive call. No stated cut-off is given here; in the data, active means inhibition above about 30%; inactive means below that, where a call was filed.

biological target: D(2) dopamine receptor (Homo sapiens) (UniProt P14416); assay: HTS Assay for Allosteric Antagonists of the Human D2 Dopamine Receptor: Primary Screen for Antagonists; details: HEK293 TREx D2 cells, calcium flux, dopamine EC80; at 10 µM; active compounds read high; further: 0% is about no effect
Sequence (P14416 whole entry, looked up): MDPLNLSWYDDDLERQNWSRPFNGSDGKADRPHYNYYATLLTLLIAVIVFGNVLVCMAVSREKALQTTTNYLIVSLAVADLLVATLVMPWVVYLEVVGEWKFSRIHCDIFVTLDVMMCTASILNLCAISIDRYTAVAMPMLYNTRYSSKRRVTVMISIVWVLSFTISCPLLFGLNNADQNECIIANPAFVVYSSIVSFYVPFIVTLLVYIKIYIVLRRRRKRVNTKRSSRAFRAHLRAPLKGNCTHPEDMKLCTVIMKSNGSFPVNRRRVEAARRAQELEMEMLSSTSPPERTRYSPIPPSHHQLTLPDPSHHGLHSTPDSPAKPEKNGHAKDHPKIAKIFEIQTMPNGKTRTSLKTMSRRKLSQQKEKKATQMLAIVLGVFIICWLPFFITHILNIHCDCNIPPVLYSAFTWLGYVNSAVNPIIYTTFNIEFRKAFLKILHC
Description: NIH Chemical Genomics Center [NCGC] NIH Molecular Libraries Probe Centers Network [MLPCN] MLPCN Grant: NS064831-01 Assay Submitter (PI): David Sibley Dopamine receptors (DARs) are involved in the etiology and/or therapy of a number of neuropsychiatric and endocrine disorders. For instance, all receptor-based antiparkinsonian drugs work via stimulating the D2 DAR subtype whereas all FDA-approved antipsychotic agents are antagonists of this receptor. […] There are three different types of allosteric modulators that we are seeking, two of which will stimulate or augment receptor signaling, allosteric agonists and potentiators, while the third, allosteric antagonists, will attenuate receptor signaling. The present primary screening assay measures compound antagonism after an EC80 addition of dopamine by tracking calcium flux in a […], inducible Hek293 Trex D2 cell line.
Freshly passaged cells are plated in 1536 well black, clear bottom plates at a density of 4000 cells/well in 3 ul of complete media containing 1x tetracycline inducer. After an overnight incubation at 30 C in 5% CO2, cells are loaded with 2 ul of the no wash Calcium Assay Kit (ABD Bioquest) and incubated at room temperature for 30 to 90 minutes. Agonist read: A 10 cycle (1 second/cycle) baseline measurement is taken and then the FDSS online 1536 pintool delivers 23 nl of compound library (as well as dopamine controls) to the plate. The plate is measured for kinetically at 1 cycle/sec for 180 seconds. Following the 180 second read, 1 ul of an EC80 (negative modulation assay) is delivered by an onboard pipette head. Measurements are taken kinetically for an additional 180 seconds.

Structure (SMILES)	inhibition
CC(NC(=O)c1ccccc1SCC(=O)N1CCCC1)c1ccccc1 (stereo not given)	5.13%
COc1ccccc1-c1oc2ccccc2c1C#CCCCCO	13.9%
O=c1c2ccccc2ccc2ccc(P(=O)(O)O)cc12	1.32%
c1ccc2cc3[nH]c(CN4CCCCC4)nc3cc2c1	58.4% (active)
CCOC(=O)[C@H]1[C@H]2COc3ccc(Cl)cc3[C@@H]2N2C(=O)c3cc(C)ccc3NC(=O)[C@@]12C	-4.21%
CN(C)C(=O)c1nc2ccc(Cl)cn2c1CN1CCN(c2ncccn2)CC1	-10.8%
Cc1cc(C)nc(NC(=O)c2cccc([N+](=O)[O-])c2)c1	14.3%
CCCc1cc(=O)[nH]c(SCC(=O)N2CCN(S(=O)(=O)c3ccc(C)cc3C)CC2)n1	40.9% (active)
COc1ccc(CN2CCN(Cc3ccc(OC)c(OC)c3OC)CC2)cc1	-16%
CSc1ncccc1C(=O)Nc1ccc2c(c1)OCO2	-3.04%
COc1cc2c(cc1OC)CN(C(C)C(=O)Nc1cccc(S(=O)(=O)N3CCOCC3)c1)CC2 (stereo not given)	15.6%
CCc1ccc(Nc2n[n+](-c3ccccc3)c(-c3cccc(Cl)c3Cl)s2)cc1	6.13%
COc1ccc(N2CCN(C(=O)CCNC(=O)c3ccc(Br)cc3)CC2)cc1	-5.34%
COc1cccc(C2CC(c3cccs3)=NN2C(=O)CSC2=NCCS2)c1OC (stereo not given)	31.4% (active)
c1cnc(N2CCN(c3ccc4ccccc4n3)CC2)nc1	-7.91%
Cc1cc(C)cc(NC(=O)C(c2ccccc2)N2CCN(CC(=O)N3CCCC3)CC2)c1 (stereo not given)	3.24%
Cc1cc(C)cc(-c2nnc(SCC(=O)NC3CC3)o2)c1	5.88%
CCc1nn(CC(=O)N2CCN(CC)CC2)c(=O)c2cccn12	1.45%
Cn1c(C(=O)NCCCN2CCN(c3cccc(Cl)c3)CC2)cc2c(=O)n(C)c3ccccc3c21	95.2% (active)
CCOc1cccc2cc(C(=O)OCC(=O)Nc3c(C)cccc3CC)c(=O)oc12	17.6%
O=C(CN1C(=O)c2cccnc2Oc2ccc(Cl)cc21)Nc1ccc(F)cc1	32.7% (active)
CN(C)CCOC(=O)C(c1ccccc1)C1(O)CCCC1 (stereo not given)	58.6% (active)
c1ccc(-c2cc3c(NCC4COc5ccccc5O4)ncnc3s2)cc1 (stereo not given)	31.8% (active)

Structure (SMILES)	inhibition
COC(=O)C1CCN(C(=O)NC2CC(=O)N(c3ccc4c(c3)OCCO4)C2)CC1 (stereo not given)	10.2%
CCCCc1ccc(NC(=O)CN2C(=O)NC(Cc3ccccc3)C2=O)cc1 (stereo not given)	16.7%
CCn1c(SCC(=O)Nc2nccs2)nnc1-c1ccncc1	10.6%
O=C(c1ccc(Cl)nc1)N1CCN(S(=O)(=O)c2ccc3c(c2)OCCO3)CC1	-22.8%
CCOC(=O)C1=C(C)NC2=C(C(=O)CC(C)(C)C2)C1c1ccsc1 (stereo not given)	-9.11%
Cn1c(-c2ccc(F)cc2)cc2onc(-c3ccccc3Cl)c2c1=O	8.07%
CCN(c1ccccc1)S(=O)(=O)c1ccc(OCC(=O)N2CCCC2)cc1	-6.24%
CC(C)c1ccc(C(=O)NCCCc2ccccc2)cc1	-23.5%
OC(COCC1COc2ccccc2O1)CN1CCN(c2ccc(F)cc2)CC1 (stereo not given)	2.02%
CC1CCC(NC(=O)CNC(=O)c2ccc3ccccc3c2)CC1 (stereo not given)	-11%
CC1CCCC(NC(=O)c2cc(-c3ccncc3)nc3ccccc23)C1C (stereo not given)	-1.15%
N#Cc1ccc(OCC(=O)NC(=O)NC2CCS(=O)(=O)C2)cc1 (stereo not given)	39.2% (active)
Cc1ccc(S(=O)(=O)N2CCN(c3ccccc3)CC2)cc1C	26.6%
COc1ccc2oc(C(=O)OCC(=O)N(CC(C)C)c3c(N)n(Cc4ccccc4)c(=O)[nH]c3=O)c(C)c2c1	-27.2%
O=[N+]([O-])c1ccc(S(=O)(=O)Nc2cccc(-c3ccc(N4CCCC4)nn3)c2)cc1	-6.06%
CC1CCCCN1C(=S)NCc1ccccc1 (stereo not given)	31.9% (active)
S=C(NCCCc1ccccc1)Nc1ccc(Br)cc1	3.8%
CN(CC(=O)Nc1ccc(F)c(F)c1F)C(=O)Cn1cnc2c1c(=O)n(C)c(=O)n2C	2.66%
CCN(C(=O)COC(=O)c1c(C)nn(-c2ccccc2)c1Cl)c1c(N)n(Cc2ccccc2)c(=O)[nH]c1=O	-3.1%
O=C(COC(=O)c1ncc(Cl)c(Cl)c1Cl)NCc1ccccc1	6.01%
CCOC(=O)Cn1c(CN(Cc2ccccc2)Cc2ccccc2)nc2c1c(=O)[nH]c(=O)n2C	-7.46%
COc1ccccc1NC(=O)COc1ccc(C(=O)OCC(=O)N(C(C)C)C(C)C)cc1OC	11.9%
O=C(COC(=O)c1ccc(O)cc1O)NNC(=O)c1cccs1	13.6%

Structure (SMILES)	inhibition
COc1ccccc1/C=C/C=N/NC(=O)CN1CCN(Cc2ccccc2)CC1	-10.7%
COc1ccc(CC2c3cc(OC)c(OC)cc3CC[N+]2(C)CCC(=O)OCCCCCOC(=O)CC[N+]2(C)CCc3cc(OC)c(OC)cc3C2Cc2ccc(OC)c(OC)c2)cc1OC (stereo not given)	2.9%
COc1ccccc1N1CCN(Cc2ccc(OC)c3ccccc23)CC1	72.3% (active)
Cn1c(SCC(=O)Nc2ccc(Br)cc2F)nnc1-c1ccco1	31% (active)
CCC(=O)c1ccc(OCC(=O)N(CC)CC2COc3ccccc3O2)cc1 (stereo not given)	-1.9%
CC1Cc2ccccc2N1C(=O)c1cc2sccc2n1Cc1ccccc1 (stereo not given)	8.45%
CCC1CCC2(CC1)NC(=O)N(CC(=O)Nc1ccc(OC)cc1)C2=O (stereo not given)	21.9%
CCOc1ccccc1C(=O)NC1CC2CCCC(C1)N2Cc1ccccc1 (stereo not given)	92.5% (active)
COc1ccccc1/C=C/C(=O)OCC(=O)NC1CCCCCC1	-12.9%
N#Cc1ccc(COC(=O)Cn2nnc(-c3ccccc3)n2)cc1	32.5% (active)
CC(CCn1cccn1)NC(=O)CCc1nnc(CCc2ccccc2)o1 (stereo not given)	3.4%
COc1ccccc1NS(=O)(=O)c1ccc(C)c(C(=O)NCC(c2ccco2)N(C)C)c1 (stereo not given)	7.48%
O=C(CCCN1C(=O)/C(=C\c2ccccc2)SC1=S)Nc1ccccc1O	-8.37%
c1ccc(-c2ccccc2OCCN2CCCCC2)cc1	26.6%
CN(CC(=O)NCCc1ccc(F)cc1)CC(=O)Nc1ccc(F)c(F)c1F	-4.31%
Cc1c(C)c2c(OCC(=O)NCCCO)cc3c(c2oc1=O)CCC(C)(C)O3	-0.698%
CCN(C(=O)CSc1ncnc2sccc12)c1c(N)n(Cc2ccccc2)c(=O)[nH]c1=O	-15.3%
CCCCN(C)c1ccc([N+](=O)[O-])cc1	-0.645%
O=C(O)c1ccc(Cn2c(=S)[nH]c3cc(Cl)ccc3c2=O)cc1	-1.7%
CN(CC(=O)NCC(c1ccccc1)N1CCCC1)S(=O)(=O)c1ccc(Cl)cc1 (stereo not given)	11.7%
OCCC1CN(Cc2cnc(-c3ccccc3)s2)CCN1CCc1ccccc1 (stereo not given)	-6.7%
Cc1c(NS(=O)(=O)c2cc(C(=O)NCCc3ccc(F)cc3)cc(Cl)c2Cl)c(=O)n(-c2ccccc2)n1C	0.733%
COc1ccc(C(=O)Nc2cc(C)ccc2NC(=O)COc2ccccc2)cc1	44.4% (active)

Structure (SMILES)	inhibition
CCc1noc(C)c1C(=O)N1CCN(S(=O)(=O)c2cccc(C(F)(F)F)c2)CC1	-22.3%
COc1ccccc1OCC(=O)OCc1cc(-c2ccco2)on1	5.46%
Cc1ccccc1NC(=O)Cc1nc(COC(=O)c2ccc(C(F)(F)F)cc2)cs1	2.02%
OC(COc1cccc2ccccc12)CN1CCN(c2ccccn2)CC1 (stereo not given)	75.1% (active)
CN(Cc1cccs1)C(=O)CN1C(=O)c2ccccc2S1(=O)=O	-30.6%
COc1ccc(Cc2nnnn2CC(=O)O)cc1	35.2% (active)
O=C(c1ccco1)N1CCN(CCOc2ccccc2)CC1	61.7% (active)
COc1ccccc1NC(=O)COC(=O)COc1ccccc1F	-3.39%
COc1ccc(Nc2cc(Cl)ccc2C(=O)O)cn1	9.54%
OCCNCCCCOc1ccccc1F	4.36%
O=[N+]([O-])c1ccc(O)c(/C=N/Nc2ccccc2[N+](=O)[O-])c1	20.9%
CC(C)(C)n1ncc2c(=O)n(Cc3c(Cl)cccc3Br)cnc21	-6.49%
O=C(NNC(=S)Nc1ccc(Br)cc1Cl)c1ccco1	0.194%
O=C(COc1ccc([N+](=O)[O-])cc1)Nc1ccc(N2CCCC2)cc1	-10.9%
COc1ccc(C2(C)ON(c3ccccc3C(F)(F)F)C2=O)cc1 (stereo not given)	-4.74%
CN(C)S(=O)(=O)c1ccc(Cl)c(NC(=O)COC(=O)CC(NC(N)=O)c2ccc(Cl)cc2)c1 (stereo not given)	8.54%
COc1ccc(S(=O)(=O)N2CCN(CC(=O)NCC3(N4CCOCC4)CCCCC3)CC2)cc1	-1.88%
Cn1c(=O)[nH]c(=O)c2c1nc(N(CCO)Cc1ccccc1)n2Cc1ccccc1Cl	73.5% (active)
CC(C)n1ncc2c(C(=O)Nc3ccc(CC#N)cc3)cc(C3CC3)nc21	-20.3%
CCOc1ncccc1C(=O)OCC(=O)N1c2ccccc2CC1C (stereo not given)	-9.6%
COc1ccc(OCCCC(=O)Nc2cccc(S(=O)(=O)N3CCCCCC3)c2)cc1	-0.774%
